Six molecules from ChEMBL document CHEMBL1961873, “Compounds: GSK PKIS; Assays: Nanosyn kinase panel” (2012) can be followed below.

Each structure is given as a SMILES string.

Assay [1] concerns the target CDK3/Cyclin E (Homo sapiens) (UniProt P24864+Q00526). The settings on record: at 1 µM.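 Further: each figure is a mean percent inhibition of the CDK3/cyclin E complex.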
The target in assay [2] is Cyclin-dependent kinase 4 (Homo sapiens) (UniProt P11802). As to conditions: at 0.1 µM.
For assay [3] the target is unchanged. As to conditions: at 1 µM.
The target in assay [4] is Cyclin-dependent kinase 5 (Homo sapiens) (UniProt Q00535). As to conditions: at 0.1 µM.
Chain of Cyclin-dependent kinase 5 (Homo sapiens) (Q00535 whole entry, looked up): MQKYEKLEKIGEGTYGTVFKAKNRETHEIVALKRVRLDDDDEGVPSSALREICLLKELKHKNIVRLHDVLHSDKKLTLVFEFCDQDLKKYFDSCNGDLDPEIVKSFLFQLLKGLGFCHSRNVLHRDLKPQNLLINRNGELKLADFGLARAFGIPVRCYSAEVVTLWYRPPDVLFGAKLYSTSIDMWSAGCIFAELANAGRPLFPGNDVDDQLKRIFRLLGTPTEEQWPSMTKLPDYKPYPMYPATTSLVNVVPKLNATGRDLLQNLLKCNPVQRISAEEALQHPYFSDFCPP
Assay [5] has the same target. The settings on record: at 1 µM.
Assay [6] concerns the target Cyclin-dependent kinase 6 (Homo sapiens) (UniProt Q00534). As to conditions: at 0.1 µM.
Assay [7] shares this target. The settings on record: at 1 µM.
For assay [8], the target named is Dual specificity protein kinase CLK2 (Homo sapiens) (UniProt P49760). The settings on record: at 0.1 µM.
Chain of Dual specificity protein kinase CLK2 (Homo sapiens) (P49760 whole entry, looked up): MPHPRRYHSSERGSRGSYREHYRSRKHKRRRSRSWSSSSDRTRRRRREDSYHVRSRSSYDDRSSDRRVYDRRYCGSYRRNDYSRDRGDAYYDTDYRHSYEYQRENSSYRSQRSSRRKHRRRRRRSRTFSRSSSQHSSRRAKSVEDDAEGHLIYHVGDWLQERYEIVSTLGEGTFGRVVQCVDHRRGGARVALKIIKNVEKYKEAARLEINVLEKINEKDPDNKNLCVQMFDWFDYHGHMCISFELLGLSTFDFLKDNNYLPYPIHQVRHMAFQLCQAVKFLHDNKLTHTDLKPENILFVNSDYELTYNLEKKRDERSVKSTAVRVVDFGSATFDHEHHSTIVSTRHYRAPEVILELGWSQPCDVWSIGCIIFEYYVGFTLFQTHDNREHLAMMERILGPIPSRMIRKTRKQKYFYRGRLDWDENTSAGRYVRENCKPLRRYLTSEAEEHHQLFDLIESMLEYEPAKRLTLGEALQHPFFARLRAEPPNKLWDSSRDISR
For assay [9] the target is unchanged. As to conditions: at 1 µM.
The target in assay [10] is Dual specificity protein kinase CLK3 (Homo sapiens) (UniProt P49761). As to conditions: at 0.1 µM.
Chain of Dual specificity protein kinase CLK3 (Homo sapiens) (P49761 whole entry, looked up): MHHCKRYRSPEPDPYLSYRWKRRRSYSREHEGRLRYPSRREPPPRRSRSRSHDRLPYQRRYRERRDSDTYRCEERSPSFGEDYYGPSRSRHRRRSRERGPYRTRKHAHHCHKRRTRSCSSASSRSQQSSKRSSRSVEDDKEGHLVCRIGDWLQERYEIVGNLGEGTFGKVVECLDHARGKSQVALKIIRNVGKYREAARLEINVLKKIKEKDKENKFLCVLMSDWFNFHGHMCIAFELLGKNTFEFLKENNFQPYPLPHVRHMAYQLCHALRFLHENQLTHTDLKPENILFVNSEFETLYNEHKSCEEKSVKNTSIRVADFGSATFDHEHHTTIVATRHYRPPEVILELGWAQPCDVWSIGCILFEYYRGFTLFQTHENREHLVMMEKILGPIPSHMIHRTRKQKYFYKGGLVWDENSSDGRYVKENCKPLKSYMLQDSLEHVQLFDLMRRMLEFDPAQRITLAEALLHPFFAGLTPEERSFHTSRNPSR
Assay [11] shares this target. The settings on record: at 1 µM.
The target of assay [12] is Dual specificity tyrosine-phosphorylation-regulated kinase 1A (Homo sapiens) (UniProt Q13627). As to conditions: at 0.1 µM.
Assay [13] shares this target. As to conditions: at 1 µM.
The target in assay [14] is Dual specificity tyrosine-phosphorylation-regulated kinase 1B (Homo sapiens) (UniProt Q9Y463). As to conditions: at 0.1 µM.
Chain of Dual specificity tyrosine-phosphorylation-regulated kinase 1B (Homo sapiens) (Q9Y463 whole entry, looked up): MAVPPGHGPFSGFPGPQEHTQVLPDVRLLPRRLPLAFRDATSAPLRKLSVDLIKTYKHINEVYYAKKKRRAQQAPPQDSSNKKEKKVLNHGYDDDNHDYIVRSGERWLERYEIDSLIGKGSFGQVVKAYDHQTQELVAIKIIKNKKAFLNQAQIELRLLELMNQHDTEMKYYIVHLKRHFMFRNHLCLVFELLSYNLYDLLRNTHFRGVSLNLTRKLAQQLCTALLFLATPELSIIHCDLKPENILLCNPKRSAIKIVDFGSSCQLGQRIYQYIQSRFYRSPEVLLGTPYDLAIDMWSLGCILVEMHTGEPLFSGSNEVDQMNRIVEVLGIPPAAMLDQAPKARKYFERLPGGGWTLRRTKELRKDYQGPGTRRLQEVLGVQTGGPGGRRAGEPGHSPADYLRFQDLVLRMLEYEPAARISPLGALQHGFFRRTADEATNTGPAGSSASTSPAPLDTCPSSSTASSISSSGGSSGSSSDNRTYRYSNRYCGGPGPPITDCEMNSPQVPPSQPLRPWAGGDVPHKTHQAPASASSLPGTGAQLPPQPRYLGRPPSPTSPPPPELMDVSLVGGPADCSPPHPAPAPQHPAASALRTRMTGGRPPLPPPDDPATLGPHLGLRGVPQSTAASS
The target is the same in assay [15]. The settings on record: at 1 µM.
Assay [16] addresses T1, Dual specificity tyrosine-phosphorylation-regulated kinase 2 (Homo sapiens) (UniProt Q92630).
T1 sequence (whole entry): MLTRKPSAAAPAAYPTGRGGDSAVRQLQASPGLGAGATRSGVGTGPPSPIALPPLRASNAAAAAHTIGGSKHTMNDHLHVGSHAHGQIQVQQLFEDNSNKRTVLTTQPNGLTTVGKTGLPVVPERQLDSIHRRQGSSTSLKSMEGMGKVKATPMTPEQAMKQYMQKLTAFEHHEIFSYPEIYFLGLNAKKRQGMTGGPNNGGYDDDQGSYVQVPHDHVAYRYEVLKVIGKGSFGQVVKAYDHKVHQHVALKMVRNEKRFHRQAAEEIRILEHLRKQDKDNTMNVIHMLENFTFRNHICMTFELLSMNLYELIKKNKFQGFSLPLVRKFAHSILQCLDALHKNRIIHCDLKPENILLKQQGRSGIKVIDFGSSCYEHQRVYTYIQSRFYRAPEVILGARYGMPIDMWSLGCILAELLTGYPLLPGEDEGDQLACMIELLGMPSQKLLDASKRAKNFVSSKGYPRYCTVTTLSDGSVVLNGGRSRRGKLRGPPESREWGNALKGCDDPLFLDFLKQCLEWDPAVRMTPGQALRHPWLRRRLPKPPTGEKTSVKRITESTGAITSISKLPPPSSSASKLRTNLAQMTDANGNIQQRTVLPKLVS
As to conditions: at 0.1 µM.

Assay [17] concerns the target T1, Dual specificity tyrosine-phosphorylation-regulated kinase 2 (Homo sapiens). As to conditions: at 1 µM.
Assay [18] addresses Glycogen synthase kinase-3 alpha (Homo sapiens) (UniProt P49840). The settings on record: at 0.1 µM.
Assay [19] shares this target. As to conditions: at 1 µM.
The target in assay [20] is Glycogen synthase kinase-3 beta (Homo sapiens) (UniProt P49841). The settings on record: at 0.1 µM.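 Further: values are mean percent inhibition of GSK3B activity, from the GSK Published Kinase Inhibitor Set (PKIS) screening dataset.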
Chain of Glycogen synthase kinase-3 beta (Homo sapiens) (P49841 whole entry, looked up): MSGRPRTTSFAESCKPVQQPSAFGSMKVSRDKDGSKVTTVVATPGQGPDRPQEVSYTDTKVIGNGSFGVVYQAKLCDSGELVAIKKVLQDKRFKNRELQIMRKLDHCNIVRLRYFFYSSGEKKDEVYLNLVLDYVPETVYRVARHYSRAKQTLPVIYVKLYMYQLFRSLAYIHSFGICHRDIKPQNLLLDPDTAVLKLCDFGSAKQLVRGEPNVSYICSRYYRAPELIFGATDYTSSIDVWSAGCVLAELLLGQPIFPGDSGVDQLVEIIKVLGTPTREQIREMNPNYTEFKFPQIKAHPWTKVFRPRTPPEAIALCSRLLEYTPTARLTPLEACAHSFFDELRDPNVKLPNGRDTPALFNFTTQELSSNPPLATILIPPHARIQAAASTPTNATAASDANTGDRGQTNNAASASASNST

Chain of Glycogen synthase kinase-3 alpha (Homo sapiens) (P49840 2-483 limits assumed): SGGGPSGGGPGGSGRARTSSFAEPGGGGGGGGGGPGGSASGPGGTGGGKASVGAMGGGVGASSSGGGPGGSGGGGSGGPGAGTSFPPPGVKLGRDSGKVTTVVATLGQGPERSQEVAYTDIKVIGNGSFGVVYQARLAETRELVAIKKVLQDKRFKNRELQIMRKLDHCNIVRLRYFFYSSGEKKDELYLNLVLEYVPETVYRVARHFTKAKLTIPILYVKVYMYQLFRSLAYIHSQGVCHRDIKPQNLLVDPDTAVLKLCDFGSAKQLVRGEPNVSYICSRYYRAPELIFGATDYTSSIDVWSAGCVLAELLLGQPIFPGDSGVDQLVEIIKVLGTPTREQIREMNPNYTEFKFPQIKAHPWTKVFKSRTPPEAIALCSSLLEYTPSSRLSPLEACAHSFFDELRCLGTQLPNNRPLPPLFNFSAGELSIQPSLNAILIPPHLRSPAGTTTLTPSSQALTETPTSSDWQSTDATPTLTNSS
Chain of Cyclin-dependent kinase 6 (Homo sapiens) (Q00534 whole entry): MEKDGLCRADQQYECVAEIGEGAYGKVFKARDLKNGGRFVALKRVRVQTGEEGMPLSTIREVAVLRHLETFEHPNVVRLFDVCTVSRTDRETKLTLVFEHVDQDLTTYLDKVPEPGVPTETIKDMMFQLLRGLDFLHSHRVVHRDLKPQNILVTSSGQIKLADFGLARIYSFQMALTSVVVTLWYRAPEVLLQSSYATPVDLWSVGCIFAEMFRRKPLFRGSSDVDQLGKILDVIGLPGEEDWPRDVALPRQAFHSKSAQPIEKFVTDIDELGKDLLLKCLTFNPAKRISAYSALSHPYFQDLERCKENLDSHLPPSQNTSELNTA
Chain of CDK3/Cyclin E (Homo sapiens) (P24864 whole entry, looked up): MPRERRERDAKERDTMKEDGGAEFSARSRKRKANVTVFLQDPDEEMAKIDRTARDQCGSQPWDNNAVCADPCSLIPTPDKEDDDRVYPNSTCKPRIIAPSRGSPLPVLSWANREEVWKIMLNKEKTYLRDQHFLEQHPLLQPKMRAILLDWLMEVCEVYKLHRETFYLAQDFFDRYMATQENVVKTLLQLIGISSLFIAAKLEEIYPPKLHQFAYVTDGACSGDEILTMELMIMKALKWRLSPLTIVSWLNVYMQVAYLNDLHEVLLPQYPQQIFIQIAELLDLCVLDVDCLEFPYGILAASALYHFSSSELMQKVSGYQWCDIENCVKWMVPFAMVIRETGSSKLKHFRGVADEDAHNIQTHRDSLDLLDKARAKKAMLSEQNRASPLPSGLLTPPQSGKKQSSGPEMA
Chain of CDK3/Cyclin E (Homo sapiens) (Q00526 whole entry, looked up): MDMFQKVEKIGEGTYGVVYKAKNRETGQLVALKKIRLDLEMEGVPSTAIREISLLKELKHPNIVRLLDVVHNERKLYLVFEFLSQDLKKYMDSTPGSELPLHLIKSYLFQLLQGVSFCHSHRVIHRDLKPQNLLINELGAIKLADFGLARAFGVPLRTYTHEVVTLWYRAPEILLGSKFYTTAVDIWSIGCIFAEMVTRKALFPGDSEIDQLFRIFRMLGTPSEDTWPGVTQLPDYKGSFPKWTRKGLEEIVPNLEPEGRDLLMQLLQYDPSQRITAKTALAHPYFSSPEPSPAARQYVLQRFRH
Chain of Cyclin-dependent kinase 4 (Homo sapiens) (P11802 whole entry): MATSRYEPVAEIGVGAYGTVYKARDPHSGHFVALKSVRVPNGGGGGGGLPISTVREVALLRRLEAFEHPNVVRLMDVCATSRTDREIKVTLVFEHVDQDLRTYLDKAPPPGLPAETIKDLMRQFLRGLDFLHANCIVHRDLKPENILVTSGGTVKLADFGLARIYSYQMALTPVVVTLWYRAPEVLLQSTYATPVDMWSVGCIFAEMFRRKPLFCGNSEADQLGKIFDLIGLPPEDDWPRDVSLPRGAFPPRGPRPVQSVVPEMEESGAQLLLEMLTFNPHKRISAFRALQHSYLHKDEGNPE

Regarding `Clc1ccc(CNc2nccc(-c3cnn4ncccc34)n2)cc1`, the inhibition in assay [1] is 17.3%; in assay [2] it was 3.89%; in assay [3], 20.1%; in assay [4] it was 7.08%; in [5] it was 36.9%; in [6], 13.8%. For the same molecule, the inhibition in [7] was found to be 11%; in [8] it was 7.28%; in assay [9], 43.6%; in assay [10], 1.27%; in assay [11] it was 6.69%; in [12], 16%. Also, the inhibition in assay [13] worked out at 58%; in assay [14], 28.6%; in [15] it was 74.2%; in assay [16], 0.77%; in [17] it was 7.51%; in assay [18], 2.42%. Besides, the inhibition was determined as 9.8% in assay [19] and 2.82% in assay [20].
In the case of `CCS(=O)(=O)c1ccc(OC)c(Nc2ncc(-c3ccccc3Cl)o2)c1`, the inhibition in assay [1] was -0.99%; in [2], -0.77%; in assay [3], -0.72%; in [4], 0.11%; in assay [5], 0.87%; in [6], 4.47%. In addition, the inhibition in assay [7] was 3.06%; in assay [8] it was 4.19%; in assay [9], 34.1%; in assay [10], 0.66%; in assay [11] it was 8.78%; in assay [12] it was 0.71%. The inhibition in assay [13] is 5.06%; in assay [14] it was 1.56%; in assay [15], 5.7%; in [16] it was 1.98%; in assay [17], 11.8%; in assay [18], 0.38%. Besides, the inhibition is 1.64% in assay [19] and 1.56% in [20].
In the case of `COc1cc2ncn(-c3cc(OCc4ccccc4C(F)(F)F)c(C(C)=O)s3)c2cc1OC`, the inhibition in [1] was -2.36%; in assay [2], 1.74%; in [3], 2.66%; in [4], 0.4%; in assay [5] it was 1.96%; in assay [6] it was -0.64%. The inhibition in assay [7] is -0.67%; in [8] it was 0.9%; in assay [9], -0.63%; in assay [10], 0.94%; in [11] it was 1.08%; in assay [12], 1.88%. Also, the inhibition is 2.83% in assay [13]; -0.72% in assay [14]; 0.32% in [15]; 1.35% in assay [16]; 1.43% in [17]; 1.6% in [18]. Also, the inhibition in [19] was found to be 3.73%; in assay [20], 1.43%.
With `CNC(=O)c1cncc(/C=C/c2c(C)cccc2C)c1`, the inhibition in assay [1] is -0.8%; in assay [2], -2.46%; in assay [3], -1.6%; in [4], -2.99%; in assay [5], -1.16%; in assay [6] it was 3.56%. In addition, the inhibition in [7] was 0.79%; in assay [8], 0.58%; in assay [9], -1.19%; in assay [10], -2%; in assay [11] it was -2.04%; in assay [12] it was -1.29%. The inhibition in [13] was 2.27%; in assay [14] it was 0.49%; in assay [15], 1.89%; in assay [16], -0.14%; in assay [17], -0.61%; in assay [18], -2.93%. Moreover, the inhibition in assay [19] is -0.82%; in assay [20], -1.93%.
As for `Fc1ccc(-c2nc3n(c2-c2ccncc2)CCS3)cc1`, the inhibition in assay [1] is -2.73%; in [2], -1.97%; in assay [3] it was -0.8%; in [4], -2.49%; in assay [5], -2.61%; in [6], -7.51%. Also, the inhibition in assay [7] was -1.4%; in [8], 1.78%; in assay [9], 0.05%; in [10], -1.51%; in assay [11] it was -2.32%; in [12], 0.54%. In addition, the inhibition in assay [13] is 0.87%; in assay [14] it was -3.06%; in assay [15], -3.89%; in assay [16], 2.91%; in assay [17], 2.31%; in [18] it was -0.87%. Moreover, the inhibition in assay [19] is 3.8%; in assay [20], -1.43%.
With `C[C@@H](Oc1cc(-n2cnc3ccc(OCC4CCN(C)CC4)cc32)sc1C(N)=O)c1ccccc1Cl`, the inhibition in assay [1] is -1.61%; in assay [2], 2.79%; in assay [3], 7.39%; in assay [4] it was 1.33%; in [5] it was 3.11%; in assay [6], 0.41%. Also, the inhibition in assay [7] was found to be 0.37%; in assay [8], 1.46%; in assay [9], 7.9%; in assay [10] it was 1.64%; in [11] it was 2.9%; in assay [12], 2.94%. In addition, the inhibition in [13] stood at 3.56%; in assay [14] it was 1.54%; in assay [15], 2.55%; in assay [16], 4.66%; in assay [17] it was 9.72%; in assay [18] it was 4.39%. Further, the inhibition in assay [19] was 10.2%; in assay [20], 2.71%.
